Assay [1] is described as follows: AP1 Signaling Pathway (AID 357; active = well fitted curve in either direction with a large enough effect, not every such curve was filed as active; also: % is scaled to controls: 0 for no effect and ±100 for the full control effect). Summed up: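 AP-1-bla ME-180 cells with beta-lactamase reporter under AP-1 response element, stimulated with EC50 EGF; compounds titrated, 5 hours at 37 degrees Celsius. CCF4 read at 460/530 nm ratio; positive and negative modulators judged by AC50.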
Assay [2] has as its target Cytochrome P450 1A2 (Homo sapiens) (UniProt P05177). In words: p450-cyp1a2 (AID 410; calls by dose curve; also: potency is read from the fitted curve at half-maximal effect). Summed up: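 Human CYP1A2 (20nM) demethylated Luciferin-ME at its Km (100uM) in 100mM KPO4. After 10 min compound preincubation, NADPH regeneration ran the reaction 60 min at room temperature. Luciferin was read by luminescence, normalized to 57 uM furafylline.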
A short description of assay [3]: NFAT Signaling Pathway (AID 444; active = well fitted curve in either direction with a large enough effect, not every such curve was filed as active;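 also: carbachol stimulus at about its EC50 of 1 µM final; % is scaled to controls: 0 for no effect and ±100 for the full control effect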). The conditions noted are these: Jurkat NFAT-bla M1, carbachol, beta-lactamase ratio, 5 h; at 17.2 µM (top of the series) unless noted. Summed up: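 Jurkat cells carrying an NFAT-driven β-lactamase reporter and co-transfected muscarinic M1 receptor were treated with compound plus carbachol (1 uM final, an EC50 level) for 5 h at 37 °C. CCF4 loading followed for 1 h at RT; 460/530 nm ratio gave %activity.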

A short description of assay [4]: Stat Signaling Pathway (AID 446; active = well fitted curve in either direction with a large enough effect, not every such curve was filed as active;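 also: ME-180 cervical cancer cells given 40 pM IL-6 alongside compound; SIE-controlled beta-lactamase reporter measured as 460/530 nm FRET emission ratio; % is scaled to controls: 0 for no effect and ±100 for the full control effect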). Summed up: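 Reporter line: ME-180 cervical carcinoma, SIE-beta-lactamase. Treatment: compound with 40 pM IL-6, 5 hrs, 37 C, in low-serum OPTI-MEM with 10 mM HEPES pH 7.3. Detection: 460/530 nm fluorescence.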
The target in assay [5] is Glucocorticoid receptor (Homo sapiens) (UniProt P04150). In words: GR-GFP Redistribution (AID 450;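 active = compounds whose dose series gives a full or clear partial fitted curve of increased nuclear translocation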; also: potency is read from the fitted curve at half-maximal effect). The conditions noted are these: U2OS GR-GFP nuclear translocation, laser cytometry, 2 h.
Chain of Glucocorticoid receptor (Homo sapiens) (P04150 whole entry, looked up, the tested form may be a part): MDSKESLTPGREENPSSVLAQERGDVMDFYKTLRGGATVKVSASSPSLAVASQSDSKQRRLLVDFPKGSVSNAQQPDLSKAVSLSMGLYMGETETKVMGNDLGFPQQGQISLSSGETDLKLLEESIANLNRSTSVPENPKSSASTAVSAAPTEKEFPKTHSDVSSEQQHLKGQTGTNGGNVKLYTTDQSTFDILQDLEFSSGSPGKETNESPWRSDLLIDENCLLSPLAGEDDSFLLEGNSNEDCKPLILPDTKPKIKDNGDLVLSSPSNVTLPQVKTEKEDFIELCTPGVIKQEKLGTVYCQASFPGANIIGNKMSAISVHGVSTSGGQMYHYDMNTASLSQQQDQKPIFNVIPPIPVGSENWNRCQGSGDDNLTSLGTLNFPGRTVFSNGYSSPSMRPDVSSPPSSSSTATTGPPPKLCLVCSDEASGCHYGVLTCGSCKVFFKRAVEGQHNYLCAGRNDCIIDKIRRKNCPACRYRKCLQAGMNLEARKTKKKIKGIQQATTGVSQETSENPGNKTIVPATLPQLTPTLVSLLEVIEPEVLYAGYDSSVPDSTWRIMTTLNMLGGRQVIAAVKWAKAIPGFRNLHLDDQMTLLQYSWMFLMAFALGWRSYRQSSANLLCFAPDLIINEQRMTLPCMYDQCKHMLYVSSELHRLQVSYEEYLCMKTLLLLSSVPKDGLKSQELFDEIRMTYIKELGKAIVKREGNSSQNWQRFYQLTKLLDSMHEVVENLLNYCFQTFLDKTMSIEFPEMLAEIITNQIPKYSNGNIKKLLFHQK
The target is the same in assay [6]. In words: GR-EFC Redistribution (AID 451; calls by dose curve; also: potency is read from the fitted curve at half-maximal effect). Particulars: CHO-K1 GR-EFC translocation, beta-gal luminescence, 2 h. Summed up: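 CHO-K1 cells stably expressing nuclear-localized β-gal enzyme acceptor and GR fused C-terminally to the enzyme donor fragment; ligand-driven nuclear translocation restores β-gal by complementation. Compounds titrated up to 46 uM final, 2 h at 37 °C; luminescence read.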

Assay [7] addresses 3',5'-cyclic-AMP phosphodiesterase 4B (Homo sapiens) (UniProt Q07343). The experiment in a line: qHTS Assay for Inhibitors of PDE-IV (AID 607; active = well fitted activation curve with a large enough effect in the main read-out, with a control signal flat, not every such curve was filed as active; also: % of control where 0% means no effect). Summed up: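 Cell-based read-out of cAMP via a modified cyclic nucleotide-gated channel and membrane potential dye (535/590 nm) in HEK293 cells expressing PDE4 endogenously. Compounds tested up to 22.9 uM final; 100 uM RO 20-1724 reference.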

A short description of assay [8]: qHTS Assay for Lipid Storage Modulators (AID 1519; calls by dose curve). The conditions noted are these: Drosophila S3 cells, BODIPY lipid droplet/cell ratio, laser cytometry, cells loaded with oleic acid; for activity change, negative = inhibition: at 25.7 µM (top of the series). Summed up: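 Cells seeded at 5,000 per well were treated with compounds over a concentration series and loaded with oleic acid (400 uM, as added). Lipid droplet fluorescence (488 nm excitation, 500-530 nm channel) was read by laser-scanning cytometry and normalized to 20 uM Triacsin C.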
A general note: Quantitative high-throughput screening tests each substance at several concentrations.

The target in assay [9] is ATP-dependent 6-phosphofructokinase (Trypanosoma brucei brucei) (UniProt O15648). The experiment in a line: qHTS Assay to Find Inhibitors of T. brucei phosphofructokinase: hit validation (AID 492961).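 Also: luminescence reports ADP formed as PFK phosphorylates fructose-6-phosphate with ATP; % is scaled to controls: 0 for no effect and ±100 for the full control effect.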 Summed up: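 Percent activity derived from corrected luminescence, normalized between 0x and 1x enzyme controls, then fitted to concentration-response curves. Conditions: 1.25 nM PFK, 0.1 mM ATP, 0.5 mM F6P, 45 min RT.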
Chain of ATP-dependent 6-phosphofructokinase (Trypanosoma brucei brucei) (O15648 whole entry, looked up): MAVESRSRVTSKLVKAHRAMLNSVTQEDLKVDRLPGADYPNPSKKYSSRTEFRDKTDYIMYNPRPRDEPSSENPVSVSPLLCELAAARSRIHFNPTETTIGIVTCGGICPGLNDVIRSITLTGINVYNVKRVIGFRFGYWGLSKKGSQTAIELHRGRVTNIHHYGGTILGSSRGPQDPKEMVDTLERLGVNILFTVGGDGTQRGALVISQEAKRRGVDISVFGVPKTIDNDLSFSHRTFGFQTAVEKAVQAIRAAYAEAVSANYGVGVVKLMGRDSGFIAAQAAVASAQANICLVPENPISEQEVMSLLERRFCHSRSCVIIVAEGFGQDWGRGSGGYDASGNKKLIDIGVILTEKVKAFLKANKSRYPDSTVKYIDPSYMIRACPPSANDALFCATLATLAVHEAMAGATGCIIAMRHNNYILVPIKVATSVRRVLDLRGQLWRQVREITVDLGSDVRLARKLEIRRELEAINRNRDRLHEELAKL

Assay [10] deals with Luciferin 4-monooxygenase (Photinus pyralis) (UniProt P08659). In words: Biochemical firefly luciferase enzyme assay for NPC (AID 624030).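 Also: purified P. pyralis luciferase at 10 nM with luciferin and ATP substrate; 0% = DMSO and -100% = full luciferase inhibition by PTC124 control; nearly all actives have a fitted effect of over 70% in size.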 Summed up: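 Counter-screen for direct inhibition of the luciferase enzyme by approved-drug library compounds, run at 10 nM enzyme in 50 mM Tris acetate (final). Luminescence was read within 5 min of enzyme-buffer addition and normalized to PTC124 versus DMSO (0%).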
Chain of Luciferin 4-monooxygenase (Photinus pyralis) (P08659 whole entry, looked up): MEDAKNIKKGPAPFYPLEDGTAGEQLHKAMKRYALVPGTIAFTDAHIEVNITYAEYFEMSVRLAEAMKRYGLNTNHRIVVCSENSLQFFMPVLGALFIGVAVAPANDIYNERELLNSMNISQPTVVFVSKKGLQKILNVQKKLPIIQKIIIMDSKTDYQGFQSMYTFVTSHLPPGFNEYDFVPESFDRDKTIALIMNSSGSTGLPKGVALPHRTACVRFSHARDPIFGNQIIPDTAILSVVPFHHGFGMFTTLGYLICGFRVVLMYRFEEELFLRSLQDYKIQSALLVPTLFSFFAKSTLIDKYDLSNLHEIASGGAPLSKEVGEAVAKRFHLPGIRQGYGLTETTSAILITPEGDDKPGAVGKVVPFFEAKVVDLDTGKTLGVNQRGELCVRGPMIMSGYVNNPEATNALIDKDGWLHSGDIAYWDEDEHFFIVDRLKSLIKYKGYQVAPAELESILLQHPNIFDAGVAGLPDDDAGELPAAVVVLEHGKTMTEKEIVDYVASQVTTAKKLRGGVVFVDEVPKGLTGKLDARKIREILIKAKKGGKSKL

The nature of assay [11]: qHTS profiling for inhibitors of Plasmodium falciparum proliferation (AID 504749).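 Also: 0% = DMSO vehicle and full inhibition = artemisinin control; nearly all actives have a fitted effect of over 60% in size.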 Particulars: P. falciparum in erythrocytes, SYBR Green DNA, 72 h, at 12.8 µM (top of the series). Summed up:
(§1)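 P. falciparum-infected erythrocytes (0.3% parasitemia, 2.5% hematocrit final) were exposed to compounds for 72 h at 37 C in 5% CO2, then lysed with SYBR Green buffer overnight at room temperature; parasite DNA fluorescence was normalized to artemisinin and DMSO controls.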

In another assay the test system is 3D7. The assay is described as above. The conditions noted are these: P. falciparum in erythrocytes, SYBR Green DNA, 72 h; series mostly up to 12.8 µM. Summed up:
as §1

The next assay relates to C2A. The description is as above. The conditions noted are these: P. falciparum in erythrocytes, SYBR Green DNA, 72 h; series mostly up to 12.8 µM. Summed up:
as §1

Another assay deals with CP217. The description is as above. Particulars: P. falciparum in erythrocytes, SYBR Green DNA, 72 h; series mostly up to 12.8 µM. Summed up:
as §1

Another assay relates to CP250. Described as above. The conditions noted are these: P. falciparum in erythrocytes, SYBR Green DNA, 72 h; series mostly up to 12.8 µM. Summed up: as §1
The next assay deals with FAB9. Described as above. Particulars: P. falciparum in erythrocytes, SYBR Green DNA, 72 h; series mostly up to 12.8 µM. Summed up: as §1
In the next assay the test system is JCK. The description is as above. Particulars: P. falciparum in erythrocytes, SYBR Green DNA, 72 h; series mostly up to 12.8 µM. Summed up:
as §1

The next assay relates to PC49. Described as above. The conditions noted are these: P. falciparum in erythrocytes, SYBR Green DNA, 72 h; series mostly up to 12.8 µM. Summed up: as §1
Assay [12] concerns the target Mitogen-activated protein kinase 10 (Mus musculus) (UniProt Q61831). The experiment in a line: JNK3 AlphaScreen Assay (AID 530; active = well fitted curve in either direction with a large enough effect, not every such curve was filed as active). Summed up: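 JNK3 came from HepG2 lysates pre-activated with IL-1beta and TNF-alpha and phosphorylated biotinylated GST-cJun (1-79) at 10 uM ATP, pH 7.6, room temperature. Compounds were titrated. AlphaScreen signal used anti-phospho-cJun (Ser73) antibody.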
(In general: Alpha assays give light when donor and acceptor beads are brought close together.)

Assay [13] deals with Ubiquitin carboxyl-terminal hydrolase 1 (Homo sapiens) (UniProt O94782). In words: Inhibitors of USP1/UAF1: Pilot qHTS (AID 504865).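 Also: rhodamine fluorescence freed from ubiquitin-rhodamine substrate followed over time; top concentration of the series differs between compounds; % is scaled to controls: 0 for no effect and ±100 for the full control effect; nearly all actives have a fitted effect of over 35% in size.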 Summed up:
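Kinetic fluorescence assay: 1nM USP1/UAF1, 15 min compound preincubation, then 150nM Ub-Rho; 480/540 nm.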

Setting [14] is: measured here: cell count channel max response.
Where [15] appears, read: measured here: lipid channel max response.

The values below come from PubChem BioAssay (NCATS).

Results filed as inconclusive are left out. Calls of active or inactive are those of the source. Unless noted, calls follow the shape of the dose curve; as a rule, active = well fitted curve in the direction sought with a large enough effect; inconclusive = small, poorly fitted or top-dose-only effect, or another doubt; inactive = no such curve, though single readings can be large; an effect the other way counts as inactive or inconclusive. Bounds are passed on as bounds.

Chain of Cytochrome P450 1A2 (Homo sapiens) (P05177 whole entry, looked up): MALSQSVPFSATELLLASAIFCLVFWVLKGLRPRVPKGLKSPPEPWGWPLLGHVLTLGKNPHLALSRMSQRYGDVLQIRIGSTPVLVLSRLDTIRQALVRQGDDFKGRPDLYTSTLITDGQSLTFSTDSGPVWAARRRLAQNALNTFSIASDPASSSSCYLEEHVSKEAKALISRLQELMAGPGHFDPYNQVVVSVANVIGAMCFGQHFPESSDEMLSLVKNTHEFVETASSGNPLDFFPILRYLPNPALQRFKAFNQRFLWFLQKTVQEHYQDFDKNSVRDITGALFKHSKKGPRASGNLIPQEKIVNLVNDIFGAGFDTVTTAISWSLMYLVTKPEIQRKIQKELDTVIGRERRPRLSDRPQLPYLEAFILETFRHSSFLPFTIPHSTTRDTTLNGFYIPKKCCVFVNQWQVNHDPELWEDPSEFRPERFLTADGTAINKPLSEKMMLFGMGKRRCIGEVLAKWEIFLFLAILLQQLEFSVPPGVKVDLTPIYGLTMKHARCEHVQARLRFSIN
Chain of Ubiquitin carboxyl-terminal hydrolase 1 (Homo sapiens) (O94782 whole entry, looked up): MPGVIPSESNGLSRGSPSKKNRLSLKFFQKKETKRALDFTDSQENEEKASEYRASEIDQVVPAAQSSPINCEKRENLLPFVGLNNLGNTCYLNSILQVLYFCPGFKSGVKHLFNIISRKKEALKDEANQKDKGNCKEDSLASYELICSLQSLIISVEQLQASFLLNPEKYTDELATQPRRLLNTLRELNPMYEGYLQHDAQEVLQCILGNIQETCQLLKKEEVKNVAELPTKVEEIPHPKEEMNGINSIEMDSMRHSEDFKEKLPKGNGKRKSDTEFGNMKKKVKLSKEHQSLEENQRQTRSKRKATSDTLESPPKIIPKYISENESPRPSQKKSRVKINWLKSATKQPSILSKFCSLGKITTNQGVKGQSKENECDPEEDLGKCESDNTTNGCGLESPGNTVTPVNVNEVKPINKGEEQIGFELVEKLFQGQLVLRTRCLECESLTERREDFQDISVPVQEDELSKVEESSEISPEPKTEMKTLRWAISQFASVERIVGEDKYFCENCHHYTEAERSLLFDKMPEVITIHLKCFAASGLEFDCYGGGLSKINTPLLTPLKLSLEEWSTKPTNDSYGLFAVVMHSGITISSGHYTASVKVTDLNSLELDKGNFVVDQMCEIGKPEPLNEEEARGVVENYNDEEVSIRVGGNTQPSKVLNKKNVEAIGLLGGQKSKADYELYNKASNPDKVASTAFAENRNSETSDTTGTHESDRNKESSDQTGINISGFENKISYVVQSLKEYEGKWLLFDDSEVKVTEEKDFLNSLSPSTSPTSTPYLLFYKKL
Chain of 3',5'-cyclic-AMP phosphodiesterase 4B (Homo sapiens) (Q07343 whole entry, looked up): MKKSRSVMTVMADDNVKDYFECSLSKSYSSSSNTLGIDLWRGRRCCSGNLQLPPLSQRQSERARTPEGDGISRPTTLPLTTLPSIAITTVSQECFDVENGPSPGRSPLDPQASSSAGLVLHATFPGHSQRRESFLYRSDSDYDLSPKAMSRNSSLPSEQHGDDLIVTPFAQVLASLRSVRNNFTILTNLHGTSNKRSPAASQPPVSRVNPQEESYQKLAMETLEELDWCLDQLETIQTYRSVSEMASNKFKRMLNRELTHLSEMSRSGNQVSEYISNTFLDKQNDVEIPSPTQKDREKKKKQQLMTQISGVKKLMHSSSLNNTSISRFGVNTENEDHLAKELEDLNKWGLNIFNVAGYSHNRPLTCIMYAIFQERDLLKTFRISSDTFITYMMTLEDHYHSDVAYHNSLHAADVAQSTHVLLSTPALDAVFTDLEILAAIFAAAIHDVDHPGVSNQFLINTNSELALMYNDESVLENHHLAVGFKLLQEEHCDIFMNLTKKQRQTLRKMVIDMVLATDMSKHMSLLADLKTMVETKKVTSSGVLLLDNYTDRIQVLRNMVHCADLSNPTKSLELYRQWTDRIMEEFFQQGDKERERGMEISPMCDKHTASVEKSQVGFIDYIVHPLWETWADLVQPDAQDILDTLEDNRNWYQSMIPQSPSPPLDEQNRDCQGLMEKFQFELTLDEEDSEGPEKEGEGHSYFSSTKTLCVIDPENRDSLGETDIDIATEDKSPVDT

As for `O=C(Nc1ccccc1)OC[C@H](CN1CCCCC1)OC(=O)Nc1ccccc1`, the compound was called inactive in [1], in assay [4], in assay [7] and in assay [9]. The Potency was 12.6 µM (active) in assay [2], > 20.6 µM (inactive) in assay [5] and > 20.6 µM (inactive) in [6]. In addition, the figures for the activity change, negative = inhibition in assay [3] and in assay [8] were -6.24% (inactive) and -4.16% (inactive), respectively. Moreover, the max response is -5.88% in assay [8] (setting [14]) and -11% in [8] (setting [15]). For the same compound, the Potency entry (in [10]; with 3D7; with C2A; with CP217; in the assay with CP250; in the assay on FAB9) was “inactive” each time. The Potency entry in the assay on JCK and in the assay with PC49 was “inactive” in each case. The activity, negative = inhibition is -1.15% (inactive) in [11] (parasite line A) and -2.24% (inactive) in assay [11] (parasite line B).
Turning to `Cc1cccc(C)c1NC(=O)[C@H](C)N`, the call in assay [1], in assay [4], in assay [7] and in [9] was inactive. For the same compound, the Potency entry (in assay [2]; in assay [12]; in [13]; in assay [10]; in the assay with 3D7; in the assay with C2A) was “inactive” throughout. Also, the Potency entry in the assay on CP217, in the assay on CP250, with FAB9, in the assay on JCK and in the assay with PC49 was “inactive” each time. Besides, the activity change, negative = inhibition was -7.54% (inactive) in assay [3] and -1.94% (inactive) in [8]. The Potency in [5] and in [6] was > 20.6 µM (inactive) in each case. Also, the max response in assay [8] (setting [14]) is -3.54%; in [8] (setting [15]), -7.81%. Moreover, the values for the activity, negative = inhibition in [11] (parasite line A) and in assay [11] (parasite line B) were 7.15% (inactive) and 10.5% (inactive), respectively.
Turning to `CC(=O)N[C@H]1[C@@H](O[C@@H](C)C(=O)O)[C@H](O)[C@H](CO)O[C@@H]1O`, the compound was classed as inactive in assay [1], in assay [4] and in assay [7]. Also, the Potency entry in [2], in [12] and in [13] was “inactive” throughout. Besides, the figures for the activity change, negative = inhibition in assay [3] and in assay [8] were 4.75% (inactive) and -1.67% (inactive), respectively. For the same compound, the Potency in assay [5] and in [6] was > 20.6 µM (inactive) throughout. Besides, the max response in [8] (setting [14]) came to 7.96%; in assay [8] (setting [15]) it was 4.82%.
Consider `NC(=O)N/N=C\c1ccc([N+](=O)[O-])o1`, for which the result in assay [1], in [4] and in assay [7] was inactive. The Potency in assay [2] was 12.6 µM (active); in assay [5], > 20.6 µM (inactive); in [6] it was > 20.6 µM (inactive). Moreover, the activity change, negative = inhibition was -5.34% (inactive) in assay [3] and 0.117% (inactive) in assay [8]. The Potency result in [12] and in [13] was “inactive” in each case. The max response was -2.81% in assay [8] (setting [14]) and -1.91% in assay [8] (setting [15]).
With `C=C1CC[C@H](O)C/C1=C/C=C1\CCC[C@]2(C)[C@H]1CC[C@H]2[C@@H](C)/C=C\[C@@H](C)C(C)C`, the outcome in [1], in assay [4] and in assay [7] was inactive. Also, the Potency entry in [2], in [12] and in assay [13] was “inactive” throughout. For the same compound, the figures for the activity change, negative = inhibition in assay [3] and in assay [8] were 1.42% (inactive) and 0.549% (inactive), respectively. Besides, the Potency in assay [5] and in [6] was > 20.6 µM (inactive) in each case. Further, the figures for the max response in assay [8] (setting [14]) and in assay [8] (setting [15]) were -2.49% and -2.71%, respectively.
Turning to `CC(=O)O[C@]1(C(C)=O)CC[C@@H]2[C@@H]3C=C(C)C4=CC(=O)CC[C@@]4(C)[C@H]3CC[C@]21C`, the compound was called inactive in assay [1], in assay [4], in assay [7] and in assay [9]. Besides, the Potency entry (in assay [2]; in [10]; with 3D7; with C2A; in the assay on CP217; in the assay with CP250) was “inactive” throughout. Moreover, the Potency entry with FAB9, in the assay with JCK and in the assay with PC49 was “inactive” in each case. Also, the figures for the activity change, negative = inhibition in assay [3] and in [8] were -7.69% (inactive) and -3.56% (inactive), respectively. Moreover, the Potency is 0.00312 µM (active) in assay [5] and 0.0557 µM (active) in assay [6]. Further, the max response in [8] (setting [14]) was -20.2%; in [8] (setting [15]) it was -22%. For the same compound, the activity, negative = inhibition is -0.563% (inactive) in assay [11] (parasite line A) and 2.77% (inactive) in assay [11] (parasite line B).
